# KB-V1 cytotox – KB-V1 MDR subline cytotoxicity; KB-V1 MDR cells viability, CellTiter-Glo, 72 h; Potency, µM (doses to about 46.1 µM), most hits filed as cytotoxic; 3.4% of 400,000 active; AID 1347076; also: nearly all actives have a fitted effect of over 60% in size
#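 Cells of the MDR subline KB-V1 are plated, dosed with compound at multiple concentrations, and incubated 72 h at 37 degrees C; CellTiter-Glo is then added and luminescence read after 10 min.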
# KB-3-1 tox – kills parental KB-3-1 adenocarcinoma cells; KB-3-1 viability, CellTiter-Glo ATP luminescence, 72 h; Potency, µM (top dose mostly 46.1 µM), actives largely listed as cytotoxic; 1.4% of 400,000 active; AID 1347075; also: nearly all actives have a fitted effect of over 60% in size
#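 Cytotoxicity in the drug-sensitive parental line KB-3-1 was scored as loss of CellTiter-Glo luminescence following 72 h incubation with compound. Values come from curve fitting of normalized concentration-response data.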
# SW480 rerep – induces DNA re-replication in SW480 colon adenocarcinoma cells; 1.8% of 340,000 active; Potency, µM (highest dose often 46.1 µM), actives largely listed as activators; SW480 DNA re-replication, Hoechst DNA content imaging, 48 h; also: nearly all actives have a fitted effect of over 55% in size
#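 Quantitative HTS format with DMSO vehicle controls; 48 hr drug incubation at 37 C, then 40 min Hoechst staining and scanning imager measurement at 405 nm excitation.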
# HT1080 IDH1KD tx – kills HT-1080 cells with IDH1 knockdown | HT-1080 IDH1 knockdown viability, ATP luminescence, 48 h | Potency, µM (titrated, usually from 46.1 µM), usual class: cytotoxic | 2% of 360,000 active
#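 In this qHTS, HT-1080 cells depleted of IDH1 are exposed for 48 h at 37 °C to compound titrations. Toxicity is scored from CellTiter-Glo luminescence, with DMSO as full viability and medium alone as none.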
# HT1080NT lethal – kills 2HG-producing HT-1080-NT fibrosarcoma cells; HT-1080-NT fibrosarcoma viability, CellTiter-Glo ATP luminescence, 48 h; Potency, µM (titrated, usually from 46.1 µM), actives largely listed as cytotoxic; 1.6% of 360,000 active; AID 686970;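 also: NT is the 2HG producing partner of a matched IDH1 knockdown line; nearly all actives have a fitted effect of over 55% in size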
#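 Read-out is CellTiter-Glo luminescence after 10 minutes at room temperature, following 48 hours' compound treatment of HT-1080-NT cells (750 cells/well, RPMI, 5% FBS, 37 degrees C).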
# MCF10A rereplic – DNA re-replication induction in MCF 10a cells; 2.9% of 350,000 active; AID 624296; Potency, µM (series often up to 46.1 µM), hits mostly activators; MCF 10A DNA re-replication, Hoechst nuclear intensity, 48 h; also: nearly all actives have a fitted effect of over 50% in size
# A number is an active result; - = inactive; ? = inconclusive; . = no result shown; ! = not active in a repeat; [ ] = another dose, or the depositor's remark. This is a sample that favours compounds with a hit; in the whole collection about 8% have one here. Calls follow the shape of the dose curve; as a rule, active = well fitted curve in the direction sought with a large enough effect; inconclusive = small, poorly fitted or top-dose-only effect, or another doubt; inactive = no such curve, though single readings can be large; an effect the other way counts as inactive or inconclusive.
SMILES,KB-V1 cytotox,KB-3-1 tox,SW480 rerep,HT1080 IDH1KD tx,HT1080NT lethal,MCF10A rereplic
COc1ccc(NC(=O)Cc2ccccc2)cn1,-,-,-,-,-,-
CCOC(=O)c1ccccc1NC(=O)COC(=O)c1ccc(OCC(=O)N2CCOCC2)c(OCC)c1,2.6µM,-,-,-,-,-
CN1CCc2c(c3cnc4cc(Cl)ccc4c3n2C)C1,-,-,.,.,.,.
COC(=O)c1cc(=O)n(CCc2ccccc2F)c(=Nc2ccc(F)c(Cl)c2)s1,-,?,-,18.4µM,20.6µM,?
Cc1ccc(S(=O)(=O)Oc2ccccc2/C=C2\SC(=O)NC2=O)cc1,-,-,-,-,21µM,-
O=C(Nc1nnc(CC2=CCCCC2)s1)Nc1ccccc1F,-,-,-,33µM,-,?
CCOC(=O)C1=C(C)C/C(=N\NC(=O)c2ccccc2O)CC1,?,-,18.4µM,?,?,-
CC1(C)CCC(=O)N2CC[C@H]3C[C@H](OC(=O)Nc4ccccc4)C[C@@H]1[C@H]32,18.4µM!,-,-,-,-,-
COC(=O)c1cc2sccc2n1Cc1ccc(F)cc1Cl,-,-,.,.,.,.
N#Cc1cc(-c2ccc(Cl)cc2)cnc1Sc1ccc(F)cc1,-,-,-,-,-,15µM
COc1ccc(C2=Nn3c(nnc3-c3ccccc3C(F)(F)F)SC2)cc1OC1CCOC1 (stereo not given),-,?,-,.,.,-
COc1cc(-c2nn3c(Cc4ccccc4)nnc3s2)cc(OC)c1OC,-,-,-,-,-,-
COc1cc2c(NC3CCN(C)CC3)nc(N3CCCN(C)CC3)nc2cc1O,.,.,.,-,-,.
COc1ccc(S(=O)(=O)N2CCCCC2)cc1NS(=O)(=O)c1cc(Cl)ccc1Cl,?,-,23µM,-,-,-
Cc1ccc2nc3c(cc(C(=O)NC4CCS(=O)(=O)C4)n3Cc3ccccc3)c(=O)n2c1 (stereo not given),-,-,23µM,-,-,23µM
COC(=O)Cc1c(C)c2cc3c(c(C)c2oc1=O)OCN(CCc1ccccc1F)C3,-,-,.,.,.,.
COc1cccc(C(c2c(NC(=O)c3ccccc3)sc(C)c2C)N2CCN(C)CC2)c1 (stereo not given),21µM,?,-,-,-,-
CCCCc1ccc(NC(=O)CSC2=C(C#N)C(c3ccco3)C3=C(CCCC3=O)N2)cc1 (stereo not given),-,?,21µM,?,?,4µM
CCOC(=O)/C(=N\Nc1cccc(C(F)(F)F)c1)N(CCOC)CCOC,23µM,-,-,-,-,-
CCN(CC)CCNCC1C(=O)O[C@@H]2C[C@@]3(C)CCC[C@H](C)C3=C[C@H]12 (stereo not given in full),?,?,-,16µM,?,?
Cc1ccc2c(CC(=O)Nc3c(C(=O)Nc4cccc(Cl)c4)oc4ccccc34)coc2c1C,-,-,.,.,.,.
CC(C)NC(=O)C1(C)Cc2c(-c3cccc(C(F)(F)F)c3)ccnc2O1 (stereo not given),-,-,.,-,-,.
O=C(Cc1nc2ccccc2[nH]1)c1cccc([N+](=O)[O-])c1,-,?,?,-,-,7.3µM
O=C(Cn1cnc2onc(-c3ccc(F)cc3)c2c1=O)N1CCN(c2ccccc2F)CC1,-,-,.,.,.,.
CCOC(=O)C1C(=O)CC(C)(O)C(C(=O)OCC)C1/C=C/c1ccccc1 (stereo not given),18µM,-,-,-,-,-
SMILES,KB-V1 cytotox,KB-3-1 tox,SW480 rerep,HT1080 IDH1KD tx,HT1080NT lethal,MCF10A rereplic
C=Cc1ccc(Cn2c(C(=O)O)c(CNCc3ccccc3)c3ccc(C)cc32)cc1,-,?,.,.,.,.
C=CCn1c(SCC(=O)Nc2ccc3c(c2)OCCO3)nnc1-c1ccco1,9.2µM,-,-,-,-,-
CCOc1cccc2cc(S(=O)(=O)c3ccccc3F)c(=O)oc12,-,-,.,.,.,.
CCN(CC)S(=O)(=O)c1ccc2c(c1)c(=O)c(C(=O)N1CCN(c3cc(C)ccc3C)CC1)cn2C,-,-,.,.,.,.
COC(=O)C1=C(C)Nc2nnnn2C1c1cccnc1 (stereo not given),-,-,-,-,-,-
Cc1nc(Cc2nnc(SCC(=O)N3CCN(c4ccc(F)cc4)CC3)o2)cs1,-,-,-,-,-,-
Cc1nc2ccc(S(=O)(=O)Nc3cc(-c4nc5cccnc5s4)ccc3C)cc2s1,?,?,23µM,?,?,0.82µM
O=C(Cc1ccccc1[N+](=O)[O-])NCC1(c2cccc3c2OCO3)OCCO1,18µM,-,-,-,-,-
CCCCNC(=O)CC(C(=O)N1CCc2ccccc21)n1ccnc1 (stereo not given),-,-,-,-,-,-
O=C(/C=C/c1ccccc1[N+](=O)[O-])OCC(=O)c1ccccc1,-,-,-,-,-,-
Cc1cc2cc(CCNC(=O)c3ccc(S(=O)(=O)N4CCCC4)cc3)c(=O)[nH]c2cc1C,.,.,?,-,-,?
O=C(NCC(c1ccco1)N1CCc2ccccc21)c1ccccc1F (stereo not given),?,-,-,-,-,-
COc1ccc(OC)c(-c2cc(C3CCN(c4cc(Cl)nc(N)n4)CC3)[nH]n2)c1,3.3µM,7.3µM,?,?,-,21µM
CCN(c1cccc(C)c1)S(=O)(=O)c1cc2c(cc1C)n(C)c(=O)c(=O)n2C,?,-,.,.,.,.
COc1ccc(CC(N)c2csc(Nc3cccc(OC)n3)n2)cc1 (stereo not given),?,-,.,-,26µM,.
COC1(C(F)(F)F)NC(=O)N(c2ccc(F)cc2)C1=O (stereo not given),-,-,.,.,.,.
CC(=O)N1c2ccccc2CC1C(=O)N1CCN(c2cccc(C)c2C)CC1 (stereo not given),-,-,.,.,.,.
CC1=C(C(=O)Nc2ccccc2)C(c2cccn2C)n2ncnc2N1 (stereo not given),-,-,.,.,.,.
CC(C)NC(=O)CSc1nc2ccccc2c(=O)n1Cc1ccc(C(=O)NC(C)C)cc1,?,-,.,.,.,.
C=CCc1c(C)nc(SC)nc1Nc1ccccc1,?,-,-,-,-,-
COc1ccc(C(=O)Oc2c(CN3CCOCC3)cc(Cl)c3cccnc23)cc1OC,?,?,-,-,-,-
COc1ccc(-c2nc3ccccc3nc2-c2ccccc2)cc1,-,-,-,-,-,-
CCOC(=O)C1=CCN(S(=O)(=O)c2ccc(C)cc2)C1c1ccccc1 (stereo not given),-,-,.,-,-,.
Cc1ccc(C(=O)Nc2ccc3oc(-c4ccncc4)nc3c2)c(Cl)c1,-,-,.,.,.,.

# Screening results as filed in PubChem.
